Source: PubChem BioAssay
Only some compounds are listed: those with a hit (about 0.44% of all), similar ones and a draw of the others.
Rango release inh: qHTS Assay for Inhibitors of RanGTP induced Rango (Ran-regulated importin-beta cargo) - Importin beta complex dissociation; Snurportin-1 (Homo sapiens) + GTP-binding nuclear protein Ran (Homo sapiens) + Importin …; Biochemical FRET Rango-importin beta, RanGTP-induced dissociation; Potency, µM (top dose mostly 46.1 µM), for inactives: at the highest dose activity change, negative = inhibition; actives 0.071% (n = 340,000); AID 540253, 2011; calls by dose curve; also: % of control where 0% means no effect; nearly all actives have a fitted effect of over 45% in size
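Compounds preincubate 5 min with complex of recombinant Rango and importin beta in PBS with 1 mM DTT. Ran (0.6 uM) loaded with 2 mM GTP plus 0.2 uM RCC1 starts dissociation; FRET is recorded 45 min later.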
Chronic BCR inh: qHTS Assay to Find Inhibitors of Chronic Active B-Cell Receptor Signaling. actives 0.05% (n = 340,000). Potency, µM (doses to about 46.1 µM), for the others: top-dose activity change, negative = inhibition, actives largely listed as inhibitors. AID 493014, 2011. ABC-DLBCL IkBa-CBG/CBR reporter, luminescence ratio, 4 h; active = well fitted inhibition curve with a large enough effect in the signal ratio, with a control signal flat, not every such curve was filed as active; inconclusive = small, poorly fitted or top-dose-only effect, or effect the other way, or a change in a side signal; the % refers to the signal ratio;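 also: plate controls were basal doxycycline-induced cells for no effect and cells given 10 µM MG132 for full effect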
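TMD8 ABC-DLBCL cells carrying doxycycline-inducible green luciferase fused to IkappaBalpha plus unfused red luciferase were exposed to compounds (up to 46 uM) for 4 hrs at 37C. Activity came from the overlap-corrected green/red luminescence ratio.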
Rango complex inh: qHTS Assay for Inhibitors of Rango (Ran-regulated importin-beta cargo) - Importin beta complex formation; Rango CFP/YFP FRET sensor + importin beta, 45 min; Potency, µM (titrated, usually from 92.2 µM), for inactives: top-dose inhibition of complex formation; actives 0.031% (n = 340,000); AID 540263, 2011; calls by dose curve;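 also: 0% = DMSO wells and 100% = buffer wells lacking importin beta; nearly all actives have a fitted effect of over 15% in size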
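FRET biosensor (snurportin 1 IBB flanked by EYFP and cerulean), 50 nM, with compound 5 min, then 0.125 microM importin beta in PBS, 1 mM DTT, 0.02% Tween-20, 0.1% BSA. CFP/YFP ratio read after 45 min at room temperature; pre-read flags interference.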
Tb PFK inh-1: qHTS Assay to Find Inhibitors of T. brucei phosphofructokinase; Potency, µM (top dose mostly 57.5 µM), inactives show at the top dose activity, negative = inhibition, actives largely listed as inhibitors; T. brucei PFK, ADP-Glo luminescence; actives 0.17% (n = 330,000);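 also: 0% = uninhibited 1x PFK enzyme wells and -100% = no-enzyme wells; nearly all actives have a fitted effect of over 60% in size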
Target sequence (O15648 whole entry, looked up): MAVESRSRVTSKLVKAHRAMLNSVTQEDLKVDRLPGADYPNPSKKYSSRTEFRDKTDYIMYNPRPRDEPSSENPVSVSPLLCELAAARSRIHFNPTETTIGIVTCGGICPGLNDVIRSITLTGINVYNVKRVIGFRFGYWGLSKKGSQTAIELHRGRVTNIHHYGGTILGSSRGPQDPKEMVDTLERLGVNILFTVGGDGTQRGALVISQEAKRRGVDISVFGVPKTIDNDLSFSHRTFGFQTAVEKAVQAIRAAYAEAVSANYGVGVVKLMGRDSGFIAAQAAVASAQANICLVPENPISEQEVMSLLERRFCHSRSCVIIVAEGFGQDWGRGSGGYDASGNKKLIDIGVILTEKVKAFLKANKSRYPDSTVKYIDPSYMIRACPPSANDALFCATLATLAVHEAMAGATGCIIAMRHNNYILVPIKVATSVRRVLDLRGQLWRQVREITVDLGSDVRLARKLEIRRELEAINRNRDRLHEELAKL
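ADP-Glo luminescence quantified ADP after 45 min at room temperature, with 1.25 nM T. brucei PFK, 0.1 mM ATP and 0.5 mM fructose-6-phosphate in pH 8.0 TEA buffer. qHTS titrations up to 57 µM; curves classified by quality.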
Luc counter: Counterscreen for Luciferase (Kinase-Glo TM) Inhibition. Luciferin 4-monooxygenase (Photuris pensylvanica), Q27757. Kinase-Glo luciferase, ATP luminescence, 8 min. Potency, µM (series often up to 38.3 µM), for the others: at the top dose activity change, negative = inhibition, actives largely listed as inhibitors. actives 0.28% (n = 200,000); also: % is scaled to controls: 0 for no effect and ±100 for the full control effect; nearly all actives have a fitted effect of over 60% in size
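Compound is pinned into ATP-containing buffer (10 uM ATP, imidazole pH 7.2, 7 mM MgCl2). Kinase-Glo luciferase reagent is then added. Light output is recorded following an 8-min room-temperature incubation.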
LMNA splice mod: qHTS Assay for Modulators of Lamin A Splicing | HeLa LMNA splicing GFP/RFP minigene ratio, 48 h | Potency, µM (series often up to 46.1 µM), for inactives: top-dose ratio change, negative = inhibition, usual class: inhibitors | actives 0.01% (n = 200,000) | AID 1487, 2009; active = well fitted inhibition curve with a large enough effect in the signal ratio, with a control signal flat, not every such curve was filed as active; inconclusive = small, poorly fitted or top-dose-only effect, or effect the other way, or a change in a side signal; the % refers to the signal ratio; also: % is scaled to controls: 0 for no effect and ±100 for the full control effect
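S3 HeLa cells stably expressing lamin A-EGFP splicing minigene plus DsRed2, 600 cells/well, 48 h compound exposure at 37C. Laser-scanning cytometry; analysed as GFP (500-530 nm)/RFP (575-640 nm) total intensity ratio; 0.5% DMSO vehicle.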
Tb PFK KinaseGlo: Tb PFK orthogonal confirmatory assay using ATP depletion (Kinase-Glo Plus) as an alternative measure of Tb PFK activity: Hit Validation. shares compounds with Tb PFK inh-1. Tb PFK enzyme, ATP depletion, Kinase-Glo Plus luminescence. Potency, µM (doses to about 57.5 µM), inactives show at the highest dose inhibition. actives 47% (n = 1,100); calls by dose curve; also: nearly all actives have a fitted effect of over 60% in size
Tb PFK inh-2: Inhibitors of T. brucei phosphofructokinase: Hit Validation | shares compounds with Tb PFK inh-1 | purified T. brucei PFK, ADP-Glo luminescence, 45 min | Potency, µM (highest dose often 57.5 µM), inactives show at the top dose activity change, negative = inhibition, hits mostly inhibitors | actives 41% (n = 1,100) | AID 504637, 2011;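 also: plate controls were full PFK enzyme control for no effect and no enzyme control for full effect; nearly all actives have a fitted effect of over 60% in size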
* hit, by the source's call; ? = inconclusive; / = no result given; [ ] = dose if it differs, or a comment. Unless noted, calls follow the shape of the dose curve; as a rule, active = well fitted curve in the direction sought with a large enough effect; inconclusive = small, poorly fitted or top-dose-only effect, or another doubt; inactive = no such curve, though single readings can be large; an effect the other way counts as inactive or inconclusive. Potency is read from the fitted curve at half-maximal effect.

SMILES	Rango release inh	Chronic BCR inh	Rango complex inh	Tb PFK inh-1	Luc counter	LMNA splice mod	Tb PFK KinaseGlo	Tb PFK inh-2
CCN(C(=O)COC(=O)Cc1ccccc1)c1c(N)n(Cc2ccccc2)c(=O)[nH]c1=O	3.0%	1.0%	2.5%	5.6%	/	/	/	/
CCCCn1c(=O)c(C(=O)NCc2ccco2)c(O)c2ccccc21	6.5%	6.0%	-0.4%	1.2%	/	/	/	/
CCOc1ccc(C=NNc2ccc(S(=O)(=O)Nc3ccccc3C(=O)O)cc2[N+](=O)[O-])cc1OC	10.1%	?	?	?	/	/	6.01µM*	3.01µM*
COC(=O)C1=C(c2ccc(F)cc2OCc2ccccc2)C[C@@H]2CC[C@H]1N2C(=O)N1CCCCC1	0.0%	?	-3.0%	0.0%	/	/	/	/
CCN1CCN(Cc2cc(Br)ccc2O)CC1	0.3%	7.7%	4.6%	-5.4%	-3.1%	9.9%	/	/
O=C(c1c[nH]c2ccc(S(=O)(=O)N3CCOCC3)cc2c1=O)N1CCC2(CC1)OCCO2	-10.0%	2.6%	-0.6%	6.9%	7.3%	/	/	/
CCn1c(CCNC(=O)c2ccc(OC)cc2)nnc1SCc1ccc(Cl)c(Cl)c1	-7.0%	-2.2%	1.6%	16.9µM*	-1.4%	?	12µM*	23.9µM*
CCC(=O)OCCNc1cc(Sc2nc3ccccc3[nH]2)c2nonc2c1[N+](=O)[O-]	-9.5%	?	0.5%	?	1.6%	?	6.01µM*	9.53µM*
Nc1nonc1C(=O)N/N=C/c1ccc(-c2ccc(Cl)c(C(=O)O)c2)o1	14.9%	?	1.1%	?	1.1%	-12.3%[46 µM]	-19.2%	?
Cn1cc(C(=O)OCC(=O)N2CCCCC2)c2ccccc21	-24.5%	?	-2.3%	4.1%	/	/	/	/
CN1CCN(S(=O)(=O)c2ccc(NC(=O)Cc3ccc([N+](=O)[O-])cc3)cc2)CC1	-6.2%	5.8%	-1.6%	16.9µM*	/	/	6.01µM*	12µM*
COc1ccc(-c2n[nH]c(C(F)(F)F)c2-c2cc3ccccc3o2)c(O)c1	-4.7%	?	-0.6%	3.1%	/	?	/	/
C#CCN[C@H](C)Cc1ccccc1	8.6%	2.9%	-0.6%	-7.7%	-1.5%	-8.3%	/	/
COc1cc(/C=N/n2cnnc2)ccc1OC(=O)N(C)C	-1.2%	?	-0.5%	-1.1%	-1.5%	12.3%	/	/
Cc1cc(C)c2c(=O)n(CC(=O)NC3CCCC3)sc2n1	1.4%	?	-2.0%	6.01µM*	/	/	?	5.36µM*
COc1cc2c(cc1OC)C(C1c3cc4c(cc3CCN1C)OCO4)OC2=O (centres undefined)	-2.4%	-4.1%	-0.2%	-0.4%	/	/	/	/
CC[n+]1c(C)sc2cc(C)ccc21	-10.8%	?	3.6%	?	-6.2%	?	-5.8%	-0.9%
N#Cc1sc(NCc2cccc(Cl)c2)nc1Cl	-1.7%	10.3%	3.7%	?	/	/	19µM*	30.1µM*
O=C(Nc1cccc(C(=O)N2CCN(c3cccc(Cl)c3)CC2)c1)c1ccccc1	-2.6%	?	-0.4%	?	-1.3%	/	?	?
O=C(CSc1ccccc1)Nc1ccc(S(=O)(=O)Nc2ncccn2)cc1	3.6%	-10.1%	-4.7%	?	2.0%	?	?	-12.7%
CCCCN1CC(O)=C(c2nc3ccccc3s2)C1=N	-10.3%	4.4%	?	0.0%	-2.2%	-2.0%	/	/
O=C(COC(=O)CCOc1ccccc1)NCc1ccco1	-14.0%	-1.2%	3.9%	?	-3.8%	-3.5%	?	?
CC(CN(C)C1CCN(C)CC1)c1ccccc1 (centres undefined)	-4.7%	0.7%	0.8%	1.1%	/	/	/	/
CN1CC[C@@]2(CCCN(C(=O)c3csnn3)C2)C1	/	/	/	/	-0.7%	/	/	/
CNC(C)C1CC[C@H](N)[C@@H](OC2C(N)C[C@H](N)[C@@H](OC3OC[C@](C)(O)C(NC)[C@H]3O)C2O)O1 (some centres undefined)	/	/	/	/	-9.2%	/	/	/
SMILES	Rango release inh	Chronic BCR inh	Rango complex inh	Tb PFK inh-1	Luc counter	LMNA splice mod	Tb PFK KinaseGlo	Tb PFK inh-2
CSc1ccc2c(c1)c(CCN)c(C)n2Cc1ccccc1Cl	/	/	/	/	-0.1%[7.66 µM]	/	/	/
COc1ccc(OC)c(CN2CCCC(C(=O)c3sccc3C)C2)c1 (centres undefined)	9.0%	-0.7%	0.3%	-2.6%	/	/	/	/
CC(=O)Nc1ccccc1C(=O)OCc1ccc(C(=O)c2ccccc2)cc1	5.3%	1.1%	-1.8%	-0.7%	1.9%	0.1%	/	/
Cc1nn(Cc2ccccc2)c(C)c1C(=O)OCC(=O)NCc1ccco1	-8.3%	-26.1%	5.6%	2.2%	-8.8%	1.8%	/	/
COCCN(C(=O)COC(=O)c1cc2c(s1)CCC2)c1c(N)n(Cc2ccccc2)c(=O)[nH]c1=O	-1.1%	10.6%	?	3.79µM*	/	/	1.07µM*	1.69µM*
CC(C)c1c(C(=O)N/N=C/c2cccc(OCc3ccccc3)c2)nnn1-c1nonc1N	16.2%	?	4.9%	-3.6%	/	/	/	/
Cc1c(Br)c([N+](=O)[O-])nn1CC(=O)Nc1ccccn1	21.3%	-7.5%	-0.1%	19µM*	2.9%	9.4%[46 µM]	19µM*	?
CNc1ccc2nc3ccccc3[n+](C)c2c1	?	?	-5.2%	-23.7%	/	/	/	/
CC1Cc2cc3c(cc2C(c2ccc(N)cc2)=NN1)OCO3 (centres undefined)	/	/	/	/	-7.8%	?	/	/
C/C(=N\Nc1ccccc1)c1c(O)n(-c2ccccc2)c(=O)[nH]c1=O	-9.2%	9.6%	-1.9%	-5.9%	/	/	/	/
O=C(Nn1cnnc1)c1ccc(Cl)c([N+](=O)[O-])c1	-12.2%	?	0.3%	?	/	/	-26.3%	?
CCN(CC)c1ccc(SS(=O)(=O)O)cc1	-6.7%	-0.3%	5.8%	19µM*	0.9%	12.4%	10.7µM*	12µM*
Cc1c(Cl)cnc(NC(=O)COC(=O)c2ccc3ncsc3c2)c1Cl	-16.6%	?	-1.9%	?	1.5%	6.1%	-34.7%	?
